The panel holds about 83,000 compounds, 20% with a hit somewhere; the sample as a whole holds those more often.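 The endpoint reported here, percent growth, reads 100 for growth as untreated, 0 for no net growth and -100 for all cells dead.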 A number with no mark means an inactive call. Calls of active or inactive are those of the source. The calls were made as follows: active = growth percent below 10; inactive = the rest.
How the values were obtained:
Assay in all cases: NCI-60 one-dose screen, 48 h (100 = growth as untreated, 0 = no growth, -100 = all killed)
Conditions in all cases: 10 µM unless noted
[1] = system: SR leukemia
[2] = system: RPMI-8226 leukemia
[3] = system: OVCAR-8 ovarian
[4] = system: OVCAR-5 ovarian
[5] = system: OVCAR-4 ovarian
[6] = system: SK-OV-3 ovarian
[7] = system: IGROV1 ovarian
[8] = system: OVCAR-3 ovarian
[9] = system: HS 578T breast
[10] = system: NCI/ADR-RES ovarian
[11] = system: T-47D breast
[12] = system: BT-549 breast
[13] = system: MDA-MB-435 melanoma
[14] = system: SW-620 colon
[15] = system: MCF7 breast
[16] = system: HCT-116 colon
[17] = system: HCC-2998 colon
[18] = system: KM12 colon

Row | SMILES | growth [1] | growth [2] | growth [3] | growth [4] | growth [5] | growth [6] | growth [7] | growth [8] | growth [9] | growth [10] | growth [11] | growth [12] | growth [13] | growth [14] | growth [15] | growth [16] | growth [17] | growth [18]
1 | O=C(NNC(=S)Nc1ccccc1)c1cc2ccc1CCc1ccc(cc1)CC2 | 78.4% | 46.4% | 68.2% | 92.2% | 47.8% | 113% | 64.1% | 55.5% | 97.2% | 67.2% | 53.6% | 80.4% | 70.3% | 63.6% | 61.7% | 44.5% | 70.2% | 77.1%
2 | CC(=O)Nc1scc[n+]1Cc1ccccc1 | 76.6% | 92.2% | 99.3% | 110% | 108% | 99.5% | 109% | 114% | 106% | 102% | 102% | 103% | 110% | 105% | 98.4% | 102% | 103% | 105%
3 | CCCN=C1NC(=O)/C(=C/c2nc(-c3ccc(OC)cc3)n3ccccc23)S1 | 62.5% | 74% | 86.7% | 104% | 87.5% | 98.1% | 94% | 61.9% | -8.63% (active) | 83.6% | 87.3% | 90.5% | 109% | 72.9% | 77.5% | 26.3% | 97% | 48.8%
4 | COc1cc(C(=O)/C=C/c2c(C)n([O-])c3ccc(C(F)(F)F)cc3[n+]2=O)cc(OC)c1OC | 24.4% | 59.6% | 8.63% (active) | 122% | 89.5% | 87.3% | 111% | -18.9% (active) | 119% | 75.7% | 18.3% | 80.6% | 94.1% | 26% | 45.4% | 21.1% | 105% | 91.4%
5 | O=C1/C(=C/c2ccccc2)CN(C(=O)CCN2CCC(=NO)CC2)C/C1=C\c1ccccc1 | 7.97% (active) | -28.6% (active) | 13.6% | 5.29% (active) | 15.3% | 77.5% | -5.65% (active) | -27% (active) | 17% | 14.6% | -2.11% (active) | 2.46% (active) | -58.1% (active) | -52% (active) | -21.5% (active) | -68.7% (active) | -65.5% (active) | -63.1% (active)
6 | COc1ccc(/C=C\c2cc(OC)c(OC)c(OC)c2)cc1OC(=O)c1cccc(Cn2cc(CCOC(=O)c3cccc(Cn4nnc5c4C(=O)c4ccccc4C5=O)c3)nn2)c1 | 12.5% | 12.4% | 16% | 28.8% | 31.6% | 41.7% | 16.1% | -10.1% (active) | 5.15% (active) | 11.5% | 67.6% | 27% | -36.3% (active) | 27.8% | 8.36% (active) | 6.52% (active) | 17.6% | 9.04% (active)
7 | O=[N+]([O-])c1cccc(-c2nc3sccn3c2-c2ccnc(NCCCNS(=O)(=O)c3ccc(C(F)(F)F)cc3)n2)c1 | 37.5% | -4.61% (active) | 22.3% | 90.6% | 15.2% | 71.9% | 25.6% | 28.7% | 63.3% | 8.78% (active) | -1.61% (active) | 30.3% | 18.4% | 66.6% | 14.9% | 30.5% | 52.9% | 23.9%
8 | O=[N+]([O-])c1ccc(-c2cn(-c3ccccc3)c(-c3ccccc3)n2)cc1 | 43.3% | -0.221% (active) | 70.6% | 95.4% | 84.2% | 79.1% | 64.2% | 97.4% | 97.5% | 85.3% | 65.9% | 96% | 100% | 95% | 74.4% | 87.1% | 104% | 94.4%
9 | C=C[C@@H]1C[C@@H]2Cc3ccccc3N1O2 | 97.1% | 85.5% | 106% | 97.4% | 112% | 114% | 121% | 121% | 100% | 106% | 110% | 114% | 100% | 102% | 111% | 101% | 114% | 110%
10 | CSc1nc2c(c(=O)[nH]1)C(c1ccc(C)cc1)C=C(C(=O)O)N2 (stereo not drawn) | 117% | 112% | 105% | 114% | 113% | 115% | 107% | 123% | 86.3% | 109% | 96.6% | 93.6% | 102% | 99.8% | 101% | 109% | 102% | 112%
11 | NC1=NN(O)C2=CC([N+](=O)[O-])C=CC2=N1 (stereo not drawn) | 94.8% | 99.2% | 99.4% | 118% | 108% | 100% | 120% | 99.8% | 98.8% | 93.4% | 101% | 104% | 109% | 110% | 96.1% | 107% | 97.2% | 103%
12 | CC(C)CSc1nc(NN)c(C#N)c(-c2ccc(F)cc2)n1 | 74.8% | 61.2% | 72% | 89.4% | 57.8% | 60.9% | 72.5% | 59.1% | 78.3% | 50.8% | 66.7% | 85.3% | 78.9% | 91.9% | 73.8% | 68.9% | 54.4% | 58.1%
13 | COc1ccc(OC)c(/C=C2\Oc3cc(OCCCN4CCCC4)ccc3C2=O)c1 | -22.8% (active) | 77.7% | 78.1% | 82.1% | 86.7% | 110% | 84.2% | 91% | 80.8% | 80.3% | 92.6% | 87.9% | 91.2% | 55.9% | 55.7% | 46.1% | 87.3% | 73.6%
14 | c1ccc(-c2cn(-c3ccccc3)c(-c3ccccc3)n2)cc1 | -29.7% (active) | -58.9% (active) | 21.1% | 83.4% | 88.7% | 97.1% | 4.72% (active) | 13.4% | 87.1% | 92.4% | 67.5% | 72.5% | 72.6% | 23.2% | -31.1% (active) | -91.4% (active) | 92.3% | 11.8%
15 | O=C(CSC1CCc2ccccc21)N/N=C/c1ccccc1O (stereo not drawn) | 17.7% | 71.5% | 57.3% | 78.1% | 38.1% | 50% | 27.4% | 20.6% | 84.9% | 24.1% | 40.3% | 68.9% | 71.7% | 52.9% | 19.2% | 31.5% |  | 41%
16 | CC(=O)Nc1ccc(/C=C/C(=O)c2ccccc2)cc1 | 3.34% (active) | -8.05% (active) | 98.4% | 113% | 106% | 101% | 43% | 57.6% | 81.7% | 103% | 73.9% | 86.2% | 114% | 53.2% | 56.4% | 77% | 113% | 46.6%
17 | CCN1CCN(CC(=O)N2c3cccc4cccc(c34)N(C(=O)CN3CCN(CC)CC3)C2c2cn(-c3ccccc3)nc2-c2cccc([N+](=O)[O-])c2)CC1 | -48% (active) | -39.3% (active) | -9.32% (active) | 1.54% (active) | -76.4% (active) | 115% | -29.1% (active) | -70.8% (active) | 69.6% | 47.3% | -70.7% (active) | 80.7% | -75.7% (active) | -43.6% (active) | -29% (active) | -54.9% (active) | -49.1% (active) | 23.4%
18 | Cc1nc2cncc(C#Cc3cncc(C(=O)Nc4ccc(CN5CCN(C)CC5)c(C(F)(F)F)c4)c3)c2nc1C | 19.7% | 8.79% (active) | 24.6% | 10.5% | 13.7% | -26.8% (active) | -5.34% (active) | 25.9% | -9.83% (active) | 18.5% | 26.6% | 37.6% | -1.99% (active) | 1.45% (active) | 19% | 5.45% (active) | 30.7% | 3.08% (active)

— PubChem BioAssay (NCI)
